Experiment [1] concerns the target T1, Inhibitor of nuclear factor kappa-B kinase subunit epsilon (Homo sapiens) (UniProt Q14164).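 Note: reported values are averaged percent inhibition figures against human IKKε.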
T1 sequence (whole entry): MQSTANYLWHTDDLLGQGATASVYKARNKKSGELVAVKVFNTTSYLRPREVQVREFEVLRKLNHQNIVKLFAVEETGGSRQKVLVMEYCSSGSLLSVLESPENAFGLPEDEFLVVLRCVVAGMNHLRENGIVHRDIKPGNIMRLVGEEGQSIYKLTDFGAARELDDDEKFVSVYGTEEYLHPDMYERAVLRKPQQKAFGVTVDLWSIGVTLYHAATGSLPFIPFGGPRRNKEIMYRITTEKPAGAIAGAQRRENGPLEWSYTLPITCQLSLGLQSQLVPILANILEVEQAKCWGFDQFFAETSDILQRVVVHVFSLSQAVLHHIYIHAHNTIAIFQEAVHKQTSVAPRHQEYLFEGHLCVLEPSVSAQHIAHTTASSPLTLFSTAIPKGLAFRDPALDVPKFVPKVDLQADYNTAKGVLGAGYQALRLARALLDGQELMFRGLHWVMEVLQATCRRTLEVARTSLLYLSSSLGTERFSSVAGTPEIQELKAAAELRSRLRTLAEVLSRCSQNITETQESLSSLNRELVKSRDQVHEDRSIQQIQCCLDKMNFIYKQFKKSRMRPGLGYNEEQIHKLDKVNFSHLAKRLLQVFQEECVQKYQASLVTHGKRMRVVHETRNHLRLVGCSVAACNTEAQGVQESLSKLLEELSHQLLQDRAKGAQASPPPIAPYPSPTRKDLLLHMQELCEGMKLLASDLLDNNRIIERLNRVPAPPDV
The following applies: at 1 µM.

For experiment [2], the target named is T2, Serine/threonine-protein kinase Nek1 (Homo sapiens) (UniProt Q96PY6).
T2 sequence (whole entry): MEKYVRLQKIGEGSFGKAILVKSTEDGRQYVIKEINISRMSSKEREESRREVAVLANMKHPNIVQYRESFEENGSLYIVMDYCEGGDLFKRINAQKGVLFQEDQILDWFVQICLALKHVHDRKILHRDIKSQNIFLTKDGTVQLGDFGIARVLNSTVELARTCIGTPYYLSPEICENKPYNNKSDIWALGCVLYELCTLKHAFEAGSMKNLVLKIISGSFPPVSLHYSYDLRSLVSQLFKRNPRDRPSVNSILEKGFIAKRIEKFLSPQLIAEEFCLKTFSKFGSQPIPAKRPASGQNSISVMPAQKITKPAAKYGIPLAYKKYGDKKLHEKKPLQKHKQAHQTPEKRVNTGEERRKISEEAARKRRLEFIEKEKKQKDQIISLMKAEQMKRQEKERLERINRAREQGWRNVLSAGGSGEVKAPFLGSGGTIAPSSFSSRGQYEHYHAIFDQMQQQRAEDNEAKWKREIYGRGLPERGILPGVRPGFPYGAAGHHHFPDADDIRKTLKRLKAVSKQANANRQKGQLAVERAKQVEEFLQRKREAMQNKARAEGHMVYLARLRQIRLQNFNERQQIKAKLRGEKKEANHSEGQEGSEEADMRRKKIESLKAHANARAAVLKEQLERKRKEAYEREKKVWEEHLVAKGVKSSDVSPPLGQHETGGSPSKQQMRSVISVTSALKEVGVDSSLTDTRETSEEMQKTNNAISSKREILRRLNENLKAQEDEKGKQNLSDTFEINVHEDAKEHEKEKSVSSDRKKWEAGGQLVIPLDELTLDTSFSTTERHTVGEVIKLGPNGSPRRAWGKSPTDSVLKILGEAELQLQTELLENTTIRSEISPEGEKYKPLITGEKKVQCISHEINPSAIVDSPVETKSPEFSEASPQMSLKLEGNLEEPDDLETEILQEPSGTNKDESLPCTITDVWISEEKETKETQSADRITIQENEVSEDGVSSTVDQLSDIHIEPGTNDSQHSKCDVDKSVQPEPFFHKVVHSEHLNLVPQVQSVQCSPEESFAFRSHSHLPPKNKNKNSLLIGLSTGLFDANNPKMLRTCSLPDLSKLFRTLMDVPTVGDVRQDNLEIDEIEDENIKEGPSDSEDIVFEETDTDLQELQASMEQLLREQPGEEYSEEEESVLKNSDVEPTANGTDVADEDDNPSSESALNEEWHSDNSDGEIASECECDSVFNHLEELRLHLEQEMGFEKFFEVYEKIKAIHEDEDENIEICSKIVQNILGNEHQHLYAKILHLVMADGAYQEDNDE
Conditions: at 0.1 µM.

Experiment [3] has as its target T2, Serine/threonine-protein kinase Nek1 (Homo sapiens). Conditions: at 1 µM.
In experiment [4] the target is T3, Serine/threonine-protein kinase Nek2 (Homo sapiens) (UniProt P51955).
T3 sequence (whole entry): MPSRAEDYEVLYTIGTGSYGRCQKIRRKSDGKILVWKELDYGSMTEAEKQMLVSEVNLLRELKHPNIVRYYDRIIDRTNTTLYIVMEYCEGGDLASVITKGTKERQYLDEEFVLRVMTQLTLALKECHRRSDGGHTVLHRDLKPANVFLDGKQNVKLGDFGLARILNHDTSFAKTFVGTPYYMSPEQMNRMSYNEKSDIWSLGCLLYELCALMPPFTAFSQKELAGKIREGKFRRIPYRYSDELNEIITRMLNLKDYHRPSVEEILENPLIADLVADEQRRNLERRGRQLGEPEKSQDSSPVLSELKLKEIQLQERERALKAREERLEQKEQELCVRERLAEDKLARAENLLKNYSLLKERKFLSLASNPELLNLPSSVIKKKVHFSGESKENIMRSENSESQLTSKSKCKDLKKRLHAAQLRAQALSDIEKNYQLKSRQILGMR
Conditions: at 0.1 µM.

Experiment [5] deals with T3, Serine/threonine-protein kinase Nek2 (Homo sapiens). Conditions: at 1 µM.
In experiment [6] the target is Serine/threonine-protein kinase Nek6 (Homo sapiens) (UniProt Q9HC98). Conditions: at 0.1 µM.
Serine/threonine-protein kinase Nek6 (Homo sapiens), sequence (Q9HC98 whole entry): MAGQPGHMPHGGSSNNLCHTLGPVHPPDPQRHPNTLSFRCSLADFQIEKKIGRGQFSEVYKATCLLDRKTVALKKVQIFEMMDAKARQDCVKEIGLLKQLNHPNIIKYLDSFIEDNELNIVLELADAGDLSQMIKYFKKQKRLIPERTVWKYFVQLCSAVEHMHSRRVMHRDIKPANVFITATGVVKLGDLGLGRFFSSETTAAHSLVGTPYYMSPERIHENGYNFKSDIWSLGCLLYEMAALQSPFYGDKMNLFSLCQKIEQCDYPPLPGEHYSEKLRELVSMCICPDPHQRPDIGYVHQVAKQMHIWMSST
The target is the same in experiment [7]. Conditions: at 1 µM.
Experiment [8] deals with Serine/threonine-protein kinase Nek7 (Homo sapiens) (UniProt Q8TDX7). Conditions: at 0.1 µM.
Serine/threonine-protein kinase Nek7 (Homo sapiens), sequence (Q8TDX7 whole entry, looked up): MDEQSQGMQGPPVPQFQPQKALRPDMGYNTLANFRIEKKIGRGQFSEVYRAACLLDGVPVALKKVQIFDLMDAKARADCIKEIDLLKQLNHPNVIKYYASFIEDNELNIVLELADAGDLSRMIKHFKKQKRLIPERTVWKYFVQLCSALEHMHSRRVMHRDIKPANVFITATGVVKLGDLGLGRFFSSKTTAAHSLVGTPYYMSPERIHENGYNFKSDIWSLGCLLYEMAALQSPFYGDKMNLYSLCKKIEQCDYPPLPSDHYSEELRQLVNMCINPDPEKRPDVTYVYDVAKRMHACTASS
Experiment [9] shares this target. The following applies: at 1 µM.
In experiment [10] the target is T4, Serine/threonine-protein kinase Nek9 (Homo sapiens) (UniProt Q8TD19).
T4 sequence (whole entry): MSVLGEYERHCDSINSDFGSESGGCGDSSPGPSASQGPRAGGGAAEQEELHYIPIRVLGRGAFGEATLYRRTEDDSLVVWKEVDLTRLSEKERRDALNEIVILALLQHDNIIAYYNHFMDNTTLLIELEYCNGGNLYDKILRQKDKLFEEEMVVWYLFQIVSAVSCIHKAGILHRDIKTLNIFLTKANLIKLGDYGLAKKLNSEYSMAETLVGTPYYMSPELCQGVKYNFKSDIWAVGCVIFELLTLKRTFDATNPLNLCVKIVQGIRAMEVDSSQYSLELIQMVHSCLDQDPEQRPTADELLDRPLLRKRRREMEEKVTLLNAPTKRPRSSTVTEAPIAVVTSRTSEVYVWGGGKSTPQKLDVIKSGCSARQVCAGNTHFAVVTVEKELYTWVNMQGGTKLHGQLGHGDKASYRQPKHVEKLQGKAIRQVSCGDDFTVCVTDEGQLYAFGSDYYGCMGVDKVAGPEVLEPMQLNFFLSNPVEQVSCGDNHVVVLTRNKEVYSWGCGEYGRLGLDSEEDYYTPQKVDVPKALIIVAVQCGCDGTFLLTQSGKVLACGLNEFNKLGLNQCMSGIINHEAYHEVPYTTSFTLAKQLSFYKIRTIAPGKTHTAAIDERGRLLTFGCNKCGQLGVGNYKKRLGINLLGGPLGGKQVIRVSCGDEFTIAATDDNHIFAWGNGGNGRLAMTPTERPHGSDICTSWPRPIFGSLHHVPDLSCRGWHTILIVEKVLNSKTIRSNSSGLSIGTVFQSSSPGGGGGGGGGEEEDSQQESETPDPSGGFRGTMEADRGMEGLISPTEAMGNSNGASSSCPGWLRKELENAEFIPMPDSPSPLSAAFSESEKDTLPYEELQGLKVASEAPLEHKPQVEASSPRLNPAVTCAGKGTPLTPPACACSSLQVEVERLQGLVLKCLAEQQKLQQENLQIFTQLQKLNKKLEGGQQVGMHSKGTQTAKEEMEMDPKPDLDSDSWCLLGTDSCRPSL
The following applies: at 0.1 µM.

The target of experiment [11] is T4, Serine/threonine-protein kinase Nek9 (Homo sapiens). Conditions: at 1 µM.
For experiment [12], the target named is Serine/threonine-protein kinase PLK1 (Homo sapiens) (UniProt P53350). Conditions: at 0.1 µM.
Serine/threonine-protein kinase PLK1 (Homo sapiens), sequence (P53350 whole entry): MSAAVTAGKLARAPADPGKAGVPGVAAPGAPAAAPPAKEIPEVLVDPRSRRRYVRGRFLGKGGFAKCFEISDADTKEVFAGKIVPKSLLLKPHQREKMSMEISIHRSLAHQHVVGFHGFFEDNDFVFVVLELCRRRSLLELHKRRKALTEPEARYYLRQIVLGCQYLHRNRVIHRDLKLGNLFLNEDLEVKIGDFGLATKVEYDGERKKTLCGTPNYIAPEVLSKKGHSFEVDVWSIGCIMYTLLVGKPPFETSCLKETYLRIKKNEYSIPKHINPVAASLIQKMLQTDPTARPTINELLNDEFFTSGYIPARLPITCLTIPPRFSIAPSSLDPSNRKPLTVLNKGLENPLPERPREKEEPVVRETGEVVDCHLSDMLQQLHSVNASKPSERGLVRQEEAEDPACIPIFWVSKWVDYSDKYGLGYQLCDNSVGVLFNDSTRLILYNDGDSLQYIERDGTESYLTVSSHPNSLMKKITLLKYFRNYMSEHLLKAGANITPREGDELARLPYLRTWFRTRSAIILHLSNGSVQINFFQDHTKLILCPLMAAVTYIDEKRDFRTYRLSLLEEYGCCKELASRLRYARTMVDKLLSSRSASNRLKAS
The target is the same in experiment [13]. The following applies: at 1 µM.
Experiment [14] deals with T5, Dual specificity protein kinase TTK (Homo sapiens) (UniProt P33981).
T5 sequence (whole entry): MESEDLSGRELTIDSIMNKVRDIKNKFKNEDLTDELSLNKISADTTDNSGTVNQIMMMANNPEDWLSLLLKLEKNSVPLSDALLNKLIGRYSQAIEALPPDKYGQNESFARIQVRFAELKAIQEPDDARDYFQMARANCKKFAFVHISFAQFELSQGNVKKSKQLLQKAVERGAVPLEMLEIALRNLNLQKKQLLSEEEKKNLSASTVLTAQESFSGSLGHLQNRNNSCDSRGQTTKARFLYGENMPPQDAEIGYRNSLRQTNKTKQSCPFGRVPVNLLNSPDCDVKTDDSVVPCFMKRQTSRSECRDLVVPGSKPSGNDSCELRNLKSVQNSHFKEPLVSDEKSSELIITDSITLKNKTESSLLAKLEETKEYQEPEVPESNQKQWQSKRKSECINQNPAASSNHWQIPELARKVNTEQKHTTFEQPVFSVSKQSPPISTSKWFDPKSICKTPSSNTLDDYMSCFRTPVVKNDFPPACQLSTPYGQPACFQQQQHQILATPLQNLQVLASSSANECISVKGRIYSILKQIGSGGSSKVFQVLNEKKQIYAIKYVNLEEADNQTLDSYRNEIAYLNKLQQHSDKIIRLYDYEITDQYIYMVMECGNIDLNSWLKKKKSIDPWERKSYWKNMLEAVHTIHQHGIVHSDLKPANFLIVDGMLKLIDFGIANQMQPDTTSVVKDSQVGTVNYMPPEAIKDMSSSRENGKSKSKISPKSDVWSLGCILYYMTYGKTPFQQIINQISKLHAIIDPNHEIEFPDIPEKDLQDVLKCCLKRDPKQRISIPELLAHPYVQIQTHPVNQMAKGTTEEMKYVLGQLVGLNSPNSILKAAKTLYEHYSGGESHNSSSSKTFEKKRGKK
The following applies: at 0.1 µM.

In experiment [15] the test system is T6, Receptor-type tyrosine-protein kinase FLT3 (Homo sapiens), P36888 [D835Y].
T6 sequence (whole entry): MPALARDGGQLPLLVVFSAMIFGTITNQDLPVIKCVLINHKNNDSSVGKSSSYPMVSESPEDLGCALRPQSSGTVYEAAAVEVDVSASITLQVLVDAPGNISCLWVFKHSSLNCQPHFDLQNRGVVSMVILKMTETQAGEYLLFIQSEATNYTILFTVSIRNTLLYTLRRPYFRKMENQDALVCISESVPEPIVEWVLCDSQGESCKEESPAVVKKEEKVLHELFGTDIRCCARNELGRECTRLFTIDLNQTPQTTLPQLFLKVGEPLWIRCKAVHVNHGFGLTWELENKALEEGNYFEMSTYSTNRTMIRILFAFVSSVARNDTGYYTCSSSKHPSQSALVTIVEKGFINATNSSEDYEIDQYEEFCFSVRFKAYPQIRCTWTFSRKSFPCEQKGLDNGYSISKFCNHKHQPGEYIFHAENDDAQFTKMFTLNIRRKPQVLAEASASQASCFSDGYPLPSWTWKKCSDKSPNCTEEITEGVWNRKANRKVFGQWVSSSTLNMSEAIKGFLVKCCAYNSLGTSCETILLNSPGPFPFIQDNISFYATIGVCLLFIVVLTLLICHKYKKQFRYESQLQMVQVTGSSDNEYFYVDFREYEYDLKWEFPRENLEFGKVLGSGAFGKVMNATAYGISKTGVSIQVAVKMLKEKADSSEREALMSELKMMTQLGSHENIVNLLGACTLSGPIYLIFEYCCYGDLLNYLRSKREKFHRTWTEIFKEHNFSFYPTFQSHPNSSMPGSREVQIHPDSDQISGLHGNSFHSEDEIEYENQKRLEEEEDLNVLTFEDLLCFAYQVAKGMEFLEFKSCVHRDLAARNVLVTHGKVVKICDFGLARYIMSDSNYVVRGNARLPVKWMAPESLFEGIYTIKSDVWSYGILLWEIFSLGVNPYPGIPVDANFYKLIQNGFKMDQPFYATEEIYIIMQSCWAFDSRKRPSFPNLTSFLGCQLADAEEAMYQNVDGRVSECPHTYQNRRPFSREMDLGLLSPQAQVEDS
Conditions: at 1 µM.

Experiment [16] addresses Vascular endothelial growth factor receptor 3 (Homo sapiens) (UniProt P35916). Conditions: at 0.1 µM.
The target is the same in experiment [17]. The following applies: at 1 µM.
Experiment [18] addresses Macrophage colony-stimulating factor 1 receptor (Homo sapiens) (UniProt P07333). Conditions: at 0.1 µM.
The target is the same in experiment [19]. The following applies: at 1 µM.
Experiment [20] addresses Tyrosine-protein kinase Fyn (Homo sapiens) (UniProt P06241). The following applies: at 0.1 µM.

“And” between values parts separate entries of the source, which are not always exact repeats. Identical values can stand only once.

Vascular endothelial growth factor receptor 3 (Homo sapiens), sequence (P35916 whole entry): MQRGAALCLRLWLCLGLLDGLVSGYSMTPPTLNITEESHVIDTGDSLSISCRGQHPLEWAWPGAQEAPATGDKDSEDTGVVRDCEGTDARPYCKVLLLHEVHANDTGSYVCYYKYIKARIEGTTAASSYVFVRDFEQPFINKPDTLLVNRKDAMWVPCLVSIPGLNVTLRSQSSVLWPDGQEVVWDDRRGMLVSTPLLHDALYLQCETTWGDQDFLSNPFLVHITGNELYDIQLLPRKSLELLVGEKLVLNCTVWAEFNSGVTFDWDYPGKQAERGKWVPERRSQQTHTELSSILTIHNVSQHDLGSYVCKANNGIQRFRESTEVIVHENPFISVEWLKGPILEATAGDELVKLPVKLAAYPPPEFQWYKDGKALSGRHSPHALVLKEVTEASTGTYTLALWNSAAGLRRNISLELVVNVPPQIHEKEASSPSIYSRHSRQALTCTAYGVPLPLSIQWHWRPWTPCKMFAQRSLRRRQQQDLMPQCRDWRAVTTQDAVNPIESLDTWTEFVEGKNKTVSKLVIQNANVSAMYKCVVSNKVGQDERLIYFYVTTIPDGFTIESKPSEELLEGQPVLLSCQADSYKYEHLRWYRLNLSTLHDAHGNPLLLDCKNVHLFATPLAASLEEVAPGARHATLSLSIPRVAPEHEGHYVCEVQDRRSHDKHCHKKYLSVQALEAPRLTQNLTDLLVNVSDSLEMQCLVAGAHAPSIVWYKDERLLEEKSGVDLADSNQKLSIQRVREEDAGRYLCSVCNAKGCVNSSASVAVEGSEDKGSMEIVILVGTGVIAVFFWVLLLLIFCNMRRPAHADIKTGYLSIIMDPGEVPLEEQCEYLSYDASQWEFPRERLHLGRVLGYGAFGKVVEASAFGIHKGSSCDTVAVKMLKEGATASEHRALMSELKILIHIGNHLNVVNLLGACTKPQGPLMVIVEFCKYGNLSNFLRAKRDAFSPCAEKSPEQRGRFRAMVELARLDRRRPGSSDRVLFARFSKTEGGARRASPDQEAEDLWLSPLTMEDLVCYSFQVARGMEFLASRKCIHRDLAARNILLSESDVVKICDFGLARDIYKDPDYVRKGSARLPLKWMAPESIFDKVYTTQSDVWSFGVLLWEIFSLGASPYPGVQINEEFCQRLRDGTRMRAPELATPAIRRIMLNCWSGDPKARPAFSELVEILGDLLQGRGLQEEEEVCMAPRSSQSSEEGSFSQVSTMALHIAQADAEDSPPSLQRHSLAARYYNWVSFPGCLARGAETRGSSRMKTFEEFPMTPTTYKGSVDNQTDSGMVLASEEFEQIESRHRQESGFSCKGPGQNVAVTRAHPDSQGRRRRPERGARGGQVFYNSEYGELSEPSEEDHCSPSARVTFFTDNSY
Macrophage colony-stimulating factor 1 receptor (Homo sapiens), sequence (P07333 whole entry): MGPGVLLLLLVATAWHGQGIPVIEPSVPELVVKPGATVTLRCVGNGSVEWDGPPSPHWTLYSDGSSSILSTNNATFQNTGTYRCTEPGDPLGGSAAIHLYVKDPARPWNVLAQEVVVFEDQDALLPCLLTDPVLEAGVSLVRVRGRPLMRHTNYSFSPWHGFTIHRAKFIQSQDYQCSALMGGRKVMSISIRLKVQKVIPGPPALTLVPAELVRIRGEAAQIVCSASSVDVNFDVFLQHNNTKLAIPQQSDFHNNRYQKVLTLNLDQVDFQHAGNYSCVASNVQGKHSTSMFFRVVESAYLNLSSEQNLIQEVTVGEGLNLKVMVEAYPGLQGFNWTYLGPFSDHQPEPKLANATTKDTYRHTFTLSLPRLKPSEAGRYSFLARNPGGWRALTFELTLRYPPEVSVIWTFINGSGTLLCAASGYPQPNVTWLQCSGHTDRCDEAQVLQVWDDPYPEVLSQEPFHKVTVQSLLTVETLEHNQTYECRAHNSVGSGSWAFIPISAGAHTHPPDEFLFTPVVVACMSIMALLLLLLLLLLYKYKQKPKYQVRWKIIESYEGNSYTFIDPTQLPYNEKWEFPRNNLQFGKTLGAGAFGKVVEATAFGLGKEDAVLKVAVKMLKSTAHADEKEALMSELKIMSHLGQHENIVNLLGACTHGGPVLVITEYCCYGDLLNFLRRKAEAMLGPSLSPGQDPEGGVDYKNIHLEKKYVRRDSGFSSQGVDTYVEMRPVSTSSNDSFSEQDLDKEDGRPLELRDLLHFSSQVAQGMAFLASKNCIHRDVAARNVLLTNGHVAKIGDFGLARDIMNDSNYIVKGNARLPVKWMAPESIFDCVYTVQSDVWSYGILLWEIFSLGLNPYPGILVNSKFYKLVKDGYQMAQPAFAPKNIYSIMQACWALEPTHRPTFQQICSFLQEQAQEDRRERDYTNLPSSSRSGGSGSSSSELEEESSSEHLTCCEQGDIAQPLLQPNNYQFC
Tyrosine-protein kinase Fyn (Homo sapiens), sequence (P06241 2-537 limits assumed): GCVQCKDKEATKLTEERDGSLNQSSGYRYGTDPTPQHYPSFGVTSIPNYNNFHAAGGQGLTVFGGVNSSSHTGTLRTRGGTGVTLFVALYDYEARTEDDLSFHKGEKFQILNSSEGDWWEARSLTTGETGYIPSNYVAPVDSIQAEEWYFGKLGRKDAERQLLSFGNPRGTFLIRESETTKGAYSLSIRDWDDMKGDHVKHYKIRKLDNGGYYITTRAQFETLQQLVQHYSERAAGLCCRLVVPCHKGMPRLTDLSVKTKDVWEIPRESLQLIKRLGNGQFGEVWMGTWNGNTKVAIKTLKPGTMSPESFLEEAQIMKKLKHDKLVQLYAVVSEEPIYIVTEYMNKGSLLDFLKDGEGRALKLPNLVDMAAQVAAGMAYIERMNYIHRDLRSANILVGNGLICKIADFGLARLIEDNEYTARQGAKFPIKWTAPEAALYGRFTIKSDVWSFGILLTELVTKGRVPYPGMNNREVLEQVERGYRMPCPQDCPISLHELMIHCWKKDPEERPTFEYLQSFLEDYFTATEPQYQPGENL

Turning to `CN1CCN(Cc2ccc(-c3cc4ncnc(Nc5ccc(OCc6cccc(F)c6)c(Cl)c5)c4s3)o2)CC1`, the inhibition (commonly the relative decrease from the control value, in per cent) in experiment [1] is 4.6% and 4.24%; in [2], 1.24% and 3.95%; in experiment [3], 2.68% and 4.85%; in [4] it was 3.46% and 4.63%; in experiment [5] it was 2.94% and 4.7%; in experiment [6], -1.83% and 5.78%. The inhibition is 0.03% and 5.91% in experiment [7]; 2.08% and 6.06% in [8]; 5.67% and 4.39% in experiment [9]; -2.04% and 6.24% in experiment [10]; 5.83% and 18% in experiment [11]; 3.39% and 1.18% in experiment [12]. Besides, the inhibition was 2.38% and 4.14% in experiment [13]; 6.58% and 12.2% in [14]; -2.05% and 1.99% in experiment [15]; 2.97% and 4.96% in experiment [16]; 3.14% and 8.22% in experiment [17]; 3.64% and 7.74% in [18]. Further, the inhibition was 27.9% and 35.8% in experiment [19]; 2.24% and 2.04% in experiment [20].

Values taken from ChEMBL document CHEMBL1961873, “Compounds: GSK PKIS; Assays: Nanosyn kinase panel” (2012).
